The entries come from a sample that favours hits as a whole.
Cruzain inh noDet: blocks cruzain activity in detergent-free assay | P25779 | purified cruzain, Z-FR-AMC fluorescence, no detergent | Potency, µM, inactives show max response, negative = inhibition, usual class: inhibitors | hit rate 2.3% among 200,000 | AID 1476;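 note: plate controls were enzyme without inhibitor for no effect and buffer without enzyme for full effect; nearly all actives have a fitted effect of over 40% in size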
Target sequence (P25779 123-467 limits assumed): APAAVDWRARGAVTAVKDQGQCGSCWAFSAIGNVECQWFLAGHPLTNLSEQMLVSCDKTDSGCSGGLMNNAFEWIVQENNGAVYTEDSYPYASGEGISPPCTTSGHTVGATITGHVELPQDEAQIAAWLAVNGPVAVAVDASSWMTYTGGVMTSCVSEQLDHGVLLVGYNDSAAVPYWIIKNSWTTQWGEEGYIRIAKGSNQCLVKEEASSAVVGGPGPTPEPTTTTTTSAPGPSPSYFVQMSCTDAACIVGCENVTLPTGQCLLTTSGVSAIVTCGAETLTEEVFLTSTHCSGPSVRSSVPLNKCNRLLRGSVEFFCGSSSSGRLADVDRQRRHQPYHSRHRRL
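Purified cruzain at 1.5 nM, pre-incubated 15 min with compound at room temperature in 100 mM sodium acetate pH 5.5, 5 mM DTT, 0.00005% Triton X-100. Reaction started with 2 uM Z-FR-AMC; AMC fluorescence increase over 60 s gives rate.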
Cruzain inh Det: cruzain (T. cruzi) inhibition with detergent | P25779 | purified cruzain, Z-FR-AMC fluorescence, 0.01% Triton | Potency, µM, for inactives: max response, negative = inhibition, actives largely listed as inhibitors | hit rate 0.43% among 200,000 | AID 1478;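 note: plate controls were neutral wells for no effect and buffer without enzyme for full effect; nearly all actives have a fitted effect of over 40% in size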
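Compounds were screened in titration against cruzain (1.5 nM) with 0.01% Triton X-100 to counter colloidal aggregation. Activity was the AMC fluorescence increase over 60 s after adding 2 uM Z-FR-AMC at pH 5.5.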
NS1 inh: influenza NS1 inhibition; hit rate 0.4% among 270,000; AID 2326; Potency, µM (series often up to 46.1 µM), for inactives: at the top dose activity, positive = more growth; calls by dose curve; note: actives are rising curves; nearly all actives have a fitted effect of over 50% in size
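Growth recovery, yeast-based: influenza A NS1 expressed in S. cerevisiae causes slow growth, and suppressors are detected by OD600. The parent strain without NS1 is used as positive control.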
The depositor's hits bear a star; u = inconclusive; x = not tested or not shown. Unless noted, calls come from the whole dose curve; as a rule, active = well fitted curve in the direction sought with a large enough effect; inconclusive = small, poorly fitted or top-dose-only effect, or another doubt; inactive = no such curve, though single readings can be large; an effect the other way counts as inactive or inconclusive. Potency is the fitted concentration of half-maximal effect.

SMILES	Cruzain inh noDet	Cruzain inh Det	NS1 inh
COc1cc(NC(=O)CN2CCCN(Cc3cccc(F)c3)S2(=O)=O)cc(OC)c1	15.7%	-6.3%	x
COc1c(C)cccc1C(=O)NC(=S)Nc1ccc2c(c1)Cc1ccccc1-2	20µM*	2.4%	2.8%
Sc1ccc2ccccc2c1CNCc1ccccc1	-15.8%	2.6%	-0.3%
COc1ccc(Cl)cc1C(=O)Nc1nc2ccccc2[nH]1	x	x	-35.3%
Cc1ccc(CCNS(=O)(=O)c2ccc3c(c2)CCN3C(=O)CCC(=O)O)cc1	u	2.1%	x
CC(=O)N[C@@H](c1ccccc1)[C@]1(C)C[C@H]1[C@@H](C)C(=O)Nc1ccc2ccccc2c1	u	-1.6%	x
CCc1ccc2[nH]c(=O)c(CN(Cc3ccccc3OC)Cc3nnnn3Cc3ccco3)cc2c1	-2.7%	-13.4%	u
Cc1ccc(Cl)cc1-n1nnc(-c2nsc(NC(=O)c3ccccc3Cl)n2)c1C	3.16µM*	-4.9%	x
CC(SC1=NCCS1)C(=O)Nc1nnc(-c2ccc(Cl)cc2)s1 (stereo not given)	-16.0%	-8.2%	0.3%
O=S(=O)(c1ccccc1)n1nc(-c2ccco2)nc1NCc1ccccc1	-7.6%	-6.5%	x
COc1cccc(C(=O)Nc2ccc(-n3nncc3-c3ccc(Br)cc3)cc2)c1OC	-8.0%	-1.2%	x
COc1ccc(CNc2ncncc2-c2ccc(N(C)C)cc2)c(OC)c1	-14.4%	-4.7%	x
CC(C)N(C(=O)Cn1cc(S(=O)(=O)Cc2ccc(Br)cc2)c2ccccc21)C(C)C	-7.4%	0.2%	x
Cc1ccc(S(=O)(=O)NNC(=S)NC(=O)c2ccc([N+](=O)[O-])cc2)cc1	3.98µM*	u	6.9%
COc1ccccc1N1CCN(C(=O)CN2C(=O)COc3ccc(S(=O)(=O)N4CCOCC4)cc32)CC1	u	-1.6%	x
CCc1ccccc1Nc1sc(C(=O)c2ccccc2)c(N)c1S(=O)(=O)c1ccccc1	6.31µM*	-4.1%	x
COc1ccc(C(C(=O)NC2CCCC2)N(C(=O)c2snc(-c3ccc(F)cc3)c2N)c2cccc(F)c2)cc1 (stereo not given)	10µM*	-0.7%	6.0%
COC(=O)c1ccc(-n2c(C)cc(C(=O)COC(=O)CC3Sc4ccccc4NC3=O)c2C)cc1 (stereo not given)	25.1µM*	-3.9%	13.1%
CCOC(=O)N1CCc2c(sc3c2c(=O)n(Cc2ccccc2)c(=O)n3Cc2cccc(Cl)c2)C1	7.94µM*	-3.0%	x
Cc1ccc(NC(=O)c2nn(C34CC5CC(CC(C5)C3)C4)cc2[N+](=O)[O-])cc1	u	-3.0%	21.0%
COc1ccc(-c2cc3ccccc3oc2=O)cc1NC(=S)NC(=O)c1ccc2c(c1)OCCO2	12.6µM*	-2.5%	13.3%
Nc1nc2c(ncn2[C@@H]2O[C@H](CO)[C@@H](O)[C@@H]2O)c(=[SH+])[nH]1.O=[N+]([O-])c1ccc(O)[c]([Hg])c1	-1.8%	-0.3%	-5.6%
O=C(CNC(=O)c1ccco1)OC(C(=O)c1ccccc1)c1ccccc1 (stereo not given)	7.94µM*	6.31µM*	-21.2%
O=C(CSc1nc(-c2ccccc2)c(-c2ccccc2)o1)Nc1nncs1	6.5%	-0.4%	-6.1%
Cc1cccc(CSc2nc3ccncc3n2CC(=O)Nc2ccc(C)c(C)c2)c1	4.7%	-3.4%	25.3%
SMILES	Cruzain inh noDet	Cruzain inh Det	NS1 inh
CCOc1ccccc1Nc1sc(C(=O)c2ccc(Cl)cc2)c(N)c1S(=O)(=O)c1ccccc1	3.16µM*	0.8%	x
CC(=O)N1CCCC1c1nc2ccccc2n1Cc1ccccc1C (stereo not given)	-3.1%	-10.3%	x
CCn1c(CC(=O)Nc2ccc(C)c(Cl)c2)nnc1SCC(=O)Nc1nc(C)cs1	u	8.9%	2.4%
O=C(NCCc1ccccc1Cl)c1ccc2c(=O)n(-c3ccccc3)c(=O)[nH]c2c1	u	2.8%	x
CCCCC(=O)Nc1c(C(=O)N2CCN(c3ccccc3)CC2)oc2ccccc12	4.0%	-3.9%	x
O=C(NCc1ccc2c(c1)OCO2)c1ccc2c(c1)N(Cc1ccccc1F)C(=O)c1ccccc1S2	u	-0.9%	x
COc1ccc(S(=O)(=O)c2c(Nc3ccccc3F)sc(C(=O)c3cccc(OC)c3)c2N)cc1	12.6µM*	-1.2%	x
Cc1cc(=O)oc2c(CN3CCCCC3)c(O)c(Cl)cc12	u	u	19.1%
COc1ccc(C2CC(c3cccs3)=NN2c2nc(-c3ccccc3)cs2)cc1OC (stereo not given)	7.94µM*	-3.9%	u
Clc1cccc(N2CCN(c3nc4ccccc4c4nc(-c5ccccc5)nn34)CC2)c1	-0.8%	0.7%	x
Cc1ccc(NC(=O)c2c(C)nn(-c3ccccc3)c2-n2cccc2)c(Cl)c1	-3.9%	-1.3%	x
Cc1ccc(C(C)C)c(OCC(=O)NCC2(N3CCOCC3)CCCCC2)c1	6.7%	-0.9%	x
CCc1ccc(-c2csc(NC(=O)Oc3ccccc3)n2)cc1	12.6µM*	0.1%	0.2%
Oc1c(C=C2N=c3ccccc3=N2)sc(=S)n1-c1ccccc1	10µM*	-3.1%	20.0%
Cc1nc2c(C(=O)NC(C)c3ccccc3)cnn2c(C)c1Cc1ccccc1 (stereo not given)	10.8%	-15.3%	x
CCOc1ccc2oc(=O)cc(CN3CCN(c4cc(C)ccc4C)CC3)c2c1	0.5%	-0.5%	x
O=C1CC(SCc2nc3ccccc3[nH]2)C(=O)N1c1cccc(Cl)c1 (stereo not given)	15.8µM*	-12.1%	-155.5%
COc1cccc(NC(=O)CSc2nnc(NC(=O)NC3CCCCC3)s2)c1	-9.4%	-7.4%	x
CCOC(=O)N1[C@@H]2C=C(C)[C@@H]2[C@@H]2[C@@H](C)C(=O)N21	12.6µM*	12.6µM*	-2.8%
Cc1ccc(CN(Cc2ccco2)C(=O)COc2ccc(Cl)cc2)o1	-5.3%	-6.1%	x
COc1ccc(NC(=O)C2=C(C)Nc3c(C(=O)Nc4ccc(C)cc4)cnn3C2c2cc(OC)ccc2OC)cc1 (stereo not given)	-0.5%	-5.7%	x
Cc1cc(-c2csc(NC(=O)c3ccccc3C(F)(F)F)n2)c(C)n1Cc1ccccc1	15.8µM*	-0.1%	26.2%
N#Cc1c(NC(=O)CCN2C(=O)c3ccccc3C2=O)oc(-c2ccccc2)c1-c1ccccc1	u	-2.7%	2.9%
COc1ccc(/C=N/NC(=O)c2cc(-c3ccccc3OC)nc3ccccc23)cc1COC(C)=O	11.6%	-6.4%	16.4%
O=C1C2C3c4ccccc4C(c4ccccc43)C2C(=O)N1c1nc(-c2ccccc2)cs1 (stereo not given)	u	-3.2%	8.8%
SMILES	Cruzain inh noDet	Cruzain inh Det	NS1 inh
CSCC[C@H](NC(=O)c1cccc([N+](=O)[O-])c1C)c1nc2ccccc2[nH]1	7.0%	14.1µM*	-1.7%
O=C(CCSc1nc2ccccc2s1)N/N=C/c1c(O)ccc2ccccc12	12.6µM*	-1.6%	u
Nc1ccc(-c2nc3ccc(-c4nc5ccc(N)cc5[nH]4)cc3[nH]2)cc1	25.1µM*	14.1µM*	-18.0%
CN(C)c1ccc(C(=C2C=CC(=[N+](C)C)C=C2)c2c(O)c(S(=O)(=O)O)cc3cc(S(=O)(=O)O)ccc23)cc1	-4.8%	-2.1%	-3.1%
CN(Cc1ccco1)c1cc(-c2ccc3c(c2)OCO3)ncn1	-3.0%	-5.9%	x
Cn1c(=O)c2c(SCC(=O)NCc3ccco3)nc(-c3cccc(F)c3)nc2n(C)c1=O	-11.2%	3.6%	x
Cc1cc(Br)cc2c1N(Cc1ccccc1OC(C)C)C(=O)C2=O	-25.3%	-4.5%	x
Cc1ccccc1C(=O)Nc1cccc(NC(=O)c2ccc(C(C)(C)C)cc2)c1	-13.8%	-0.1%	x
Cc1cc(C)cc(OP(=O)(Oc2cc(C)cc(C)c2)Oc2cc(C)cc(C)c2)c1	0.2%	6.2%	x
O=C(c1ccccc1Cl)n1nc(-c2cccnc2)nc1NCc1ccc(F)cc1	-10.0%	-7.7%	x

Bioassay records deposited in PubChem by National Center for Advancing Translational Sciences (NCATS).
